Bioassay records: PubChem, several laboratories
Many of the other results were omitted from the sample, so hits are more common in it than they were.
hDAT+cocaine: changed hDAT dopamine uptake under cocaine IC80, either direction, primary screen, cocaine antagonist project, cell-based, LLC-PK1 hDAT, [14C]-dopamine uptake, MLSMR. B-score at 10 µM. Sodium-dependent dopamine transporter (Homo sapiens), Q01959. actives 1.3% (n = 110,000). AID 449768, 2010. LLC-PK1 hDAT cells, [14C]-dopamine uptake with cocaine IC80; actives deviate in either direction;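 active = Z score or B-score, a plate-position-corrected score, falls beyond the plate's 99.7% confidence bounds, in either direction; inactive = both scores lie inside the 99.7% bounds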
D1 mod: D1 CRE-luciferase signal change, two-sided – cell-based, HEK293 D1, dopamine EC30, D1 allosteric modulator project, primary screen | D(1A) dopamine receptor (Homo sapiens), P21728 | B-score at 10 µM | AID 641, 2007 | dopamine EC30 potentiation; actives deviate in either direction | actives 5.9% (n = 58,000);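 active = luminescence count or its row- and column-corrected plate score outside the 99.7% band of the plate's sample wells, on either side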
EphB4 ephrin blk: EphB4-ephrin-B2 interaction antagonists, primary screen, biochemical, TNYL-RAW peptide probe, fluorescence polarization | inhibition, % at 7 µM | actives 0.15% (n = 97,000) | EphB4 LBD / TNYL-RAW-Alexa532 peptide | AID 720, 2007 | Ephrin type-B receptor 4 (Homo sapiens), P54760;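 active = inhibition above the screen-wide mean inhibition plus 3 SD, cut at about 15% in these data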
Target sequence (P54760 whole entry, looked up, the tested form may be a part): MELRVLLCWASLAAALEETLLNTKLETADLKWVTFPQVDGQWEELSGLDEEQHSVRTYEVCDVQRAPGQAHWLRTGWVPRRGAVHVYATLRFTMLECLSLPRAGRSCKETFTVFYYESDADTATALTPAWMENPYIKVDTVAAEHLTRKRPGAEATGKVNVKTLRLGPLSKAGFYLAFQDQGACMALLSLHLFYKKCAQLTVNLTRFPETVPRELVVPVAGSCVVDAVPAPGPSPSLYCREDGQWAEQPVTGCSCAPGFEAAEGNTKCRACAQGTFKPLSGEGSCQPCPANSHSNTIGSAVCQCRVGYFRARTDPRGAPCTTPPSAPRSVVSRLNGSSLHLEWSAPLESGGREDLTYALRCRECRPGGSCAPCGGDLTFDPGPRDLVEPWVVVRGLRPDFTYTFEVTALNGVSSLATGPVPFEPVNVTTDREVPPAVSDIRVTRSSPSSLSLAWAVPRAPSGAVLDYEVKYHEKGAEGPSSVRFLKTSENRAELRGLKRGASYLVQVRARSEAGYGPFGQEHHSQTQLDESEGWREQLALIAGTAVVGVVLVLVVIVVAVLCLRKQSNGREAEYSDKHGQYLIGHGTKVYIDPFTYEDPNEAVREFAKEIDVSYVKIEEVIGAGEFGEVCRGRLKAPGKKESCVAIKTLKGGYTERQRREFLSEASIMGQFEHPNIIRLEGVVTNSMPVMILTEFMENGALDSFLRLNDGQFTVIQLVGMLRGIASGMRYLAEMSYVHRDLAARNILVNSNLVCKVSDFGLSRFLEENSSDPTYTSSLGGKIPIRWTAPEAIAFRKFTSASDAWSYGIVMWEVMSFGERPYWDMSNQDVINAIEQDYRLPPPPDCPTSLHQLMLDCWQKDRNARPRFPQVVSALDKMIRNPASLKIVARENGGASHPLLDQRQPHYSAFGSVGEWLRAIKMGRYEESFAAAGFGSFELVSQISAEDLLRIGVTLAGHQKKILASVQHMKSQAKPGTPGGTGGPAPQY
Hits are given with their value; - = inactive; . = not tested or not shown.

SMILES	hDAT+cocaine	D1 mod	EphB4 ephrin blk
Cc1nnc(N2CCN(C)CC2)c2nn(-c3ccc(Cl)cc3)c(C)c12	.	.	-
COc1ccc(N2CC(C(=O)Nc3ccccc3C(=O)NCc3ccco3)CC2=O)cc1 (centres undefined)	-	-	-
C=C1CCN([C@@H](Cc2ccccc2)C(=O)NC2CCN(Cc3ccccc3)CC2)S(=O)(=O)c2ccccc21	-	.	.
O=C(NCCCn1ccnc1)c1ccc(S(=O)(=O)N2CCCCCC2)cc1	3.1	.	-
CC(=O)Nc1nc(-c2ccccc2)nc(C)c1C(C)=O	-8.5	-	-
COc1cc(NC(=O)c2ccccc2)cc(OC)c1	-	-	.
COc1ccc(CN2CCN(S(=O)(=O)c3ccc(F)cc3)CC2)c(OC)c1OC	-	.	-
C=C1CCN([C@H](C(=O)NCc2ccc(Cl)cc2)C(C)C)S(=O)(=O)c2ccccc21	-	.	.
CC1(C)O[C@@H]2C[C@H]3[C@@H]4CCC5=CC(=O)C=C[C@]5(C)[C@@]4(F)[C@@H](O)C[C@]3(C)[C@]2(C(=O)CO)O1	-	-	.
Cc1ccc(-c2cc(C(=O)NCc3cccnc3)no2)cc1	-	-	-
CNS(=O)(=O)c1ccc(OC)c(-c2nnc3c4ccccc4c(C)nn23)c1	-	.	-
CCOC(=O)N1CCN(C(=O)CCCn2c(=O)[nH]c3ccccc3c2=O)CC1	-	-	-
CCCN(C(=S)Nc1ccccc1)C1CCS(=O)(=O)C1 (centres undefined)	-	.	-
CN(CCCNC(=O)c1cccc(N2CCCC2=O)c1)c1ccccc1	-	.	-
Clc1ccccc1-c1nnc2sc(-c3ccncc3)nn12	-	-	-
CC(C)C1N=C2c3ccccc3N=C(SCc3cc(=O)n4ccccc4n3)N2C1=O (centres undefined)	.	-	-
Cc1ccc(Nc2nc(C3CC3)cs2)cc1	.	-4.9	.
CCn1nc(NC(=O)c2cccnc2)c2cc3cccc(C)c3nc21	-	-	-
O=[N+]([O-])c1ccc(C2CCCC/C2=N\OCc2cccc(F)c2)c([N+](=O)[O-])c1 (centres undefined)	.	.	-
CC1CN(C(=O)COc2ncnc3ccccc23)CC(C)O1 (centres undefined)	-	.	-
CSc1nsc(SCC(=O)Nc2ccccn2)n1	-	-	-
CCCCCC(=O)Nc1ccc2oc(-c3cccnc3)nc2c1	-	-	-
CCOc1ccc(-c2csc(N)c2C(=O)OC)cc1	-	.	-
Cc1ccc2nc3c(cc2c1)c(NC(=O)c1cccnc1)nn3C	-	-4.4	-
CC(C)n1c(SCC(=O)Nc2nc3ccccc3s2)nc2c1c(=O)n(C)c(=O)n2C	-	.	-
SMILES	hDAT+cocaine	D1 mod	EphB4 ephrin blk
O=C1N=C2SCCN2/C1=C\c1ccccc1Cl	-	.	-
O=C(Cc1ccccc1)Nc1ccc(NC(=O)c2ccco2)nc1	-	-	-
CCCC(=O)Nc1ccc2oc(-c3ccc(OC)c(Br)c3)nc2c1	-	-2.6	.
COc1cccc(C(=O)Nc2ccc(C)cc2)c1	-	-4.5	-
Cc1ccc(S(=O)(=O)n2ccc(=O)[nH]2)cc1	-	.	.
COc1ccc(-c2c3c(=O)n(C)c(=O)n(C)c3c3nnc4ccccc4n23)cc1	.	-	-
Cc1cccc(-n2c(O)c(C=Nc3c(C)n(C)n(-c4ccccc4)c3=O)c3ccccc3c2=O)n1	3.8	-	-
CCOC(=O)CCN(Cc1sccc1C)S(=O)(=O)c1ccc(F)cc1	3.8	.	-
CC(=O)NC1C(=O)N(C)c2ccc(Br)cc21 (centres undefined)	-	.	-
COc1ccc(C(=O)COC(=O)CCN2C(=O)C3C4CC(C(Br)C4Br)C3C2=O)cc1 (centres undefined)	-2.3	.	-
c1ccc(N(c2ccccc2)c2nc(N3CCCC3)nc(-n3ccnc3)n2)cc1	.	-	-
O=C(c1cc2nc3c(c(C(F)(F)F)n2n1)CCc1ccccc1-3)N1CCN2CCCC2C1 (centres undefined)	.	-	.
COC(=O)CSC1=C(C#N)C(c2ccc(C)cc2)C2=C(CCCC2=O)N1 (centres undefined)	-	-	16.1
CCC(Sc1nc(=O)cc(N)n1CCc1ccccc1)C(=O)Nc1cc(C)on1 (centres undefined)	-	-5.11	-
CCO[C@H]1OC(C(=O)Nc2ccccc2)=C[C@@H](C)[C@@H]1CCCO	-	.	.
COC(=O)C1N[C@@H]([C@@H](NC(=O)COc2ccccc2)C(=O)NC2CC2)SC1(C)C (some centres undefined)	-	.	.
Cc1c(O)cc2n(c1=O)-c1ccccc1C2(C)C	-	.	16
C[C@@H]1CCC[C@@]2(O[C@@H](CCO)C[C@H](O)[C@H]2O)O1	-	.	.
CCn1cc(C(=O)N2CCN(Cc3ccc4c(c3)OCO4)CC2)c(=O)c2ccc(C)nc21	-	.	-
COc1ccc2nc(NC(=O)c3cnccn3)sc2c1	-	-4.9	-
COc1ccc(C2c3c(ncn(CCN4CCOCC4)c3=N)Oc3ccc4ccccc4c32)cc1 (centres undefined)	3.4	.	-
Cc1cc(C)n(C(=O)c2cc3c(s2)CCCC3)n1	-	.	-
CCOC(=O)c1cnn(-c2cc(Oc3ccccc3C)ncn2)c1N	-	.	-
C[C@H](NC(=O)c1[nH]cnc1C(=O)Nc1ccc(CNC(=O)OC(C)(C)C)cc1)C(=O)OC(C)(C)C	-	.	.
C=CCn1cc(C(=O)NCCOC)c(=O)c2cc(S(=O)(=O)N(CC)CC)ccc21	-	-	-
SMILES	hDAT+cocaine	D1 mod	EphB4 ephrin blk
COc1ccc(NC(C)=O)cc1NC(=O)CN1CCN(CC(=O)Nc2ccc(Cl)cc2)CC1	-	-	-
COCCNC(=O)NC(=O)COC(=O)c1cc([N+](=O)[O-])ccc1Sc1nc(C)cs1	-	.	-
CC(=O)Nc1cccc(-c2csc(Nc3cc(C)ccn3)n2)c1	3.1	.	-
O=C1C(C=Nc2ccccc2O)=C(O)c2ccccc21	-	-5.6	-
COc1ccccc1NC=C1C(=O)OC2(CCCCC2)OC1=O	-	-6.9	-
CC(C)N(Cc1nc(-c2ccccc2)no1)C(=O)CCCN1C(=O)c2ccccc2C1=O	2.4	-	-
Cc1noc(C)c1CSc1nnc2n(-c3ccccc3)c(=O)c3ccccc3n12	.	-	.
Cc1ccc(N2CCN(CC(=O)Nc3c(C(=O)C4CC4)oc4ccccc34)CC2)cc1	-	.	-
Clc1ccc(OCc2nc(-c3ccccn3)no2)c(Br)c1	-	-6.9	-
CC(C)n1c(NCCc2ccccc2)nc2c1c(=O)n(C)c(=O)n2C	-	.	-
CCOC(=O)C1=C(C)N(CCCCCC(=O)O)C(=O)NC1c1ccccc1OC(=O)c1cccs1 (centres undefined)	-	.	.
COc1ccc(C2CC(c3ccccc3)n3nnnc3N2)cc1 (centres undefined)	-	.	-
CC(C)Cc1cc(C(=O)Nc2c(F)cc(F)cc2Br)no1	6.5	-	-
CCCCC(=O)Nc1cc2nn(-c3ccc(OC)cc3)nc2cc1C	-	-	-
C[C@]12C=CC(=O)C=C1CC[C@H]1[C@@H]3C[C@@H](O)[C@](O)(C(=O)CO)[C@@]3(C)C[C@H](O)[C@@]12F	-	-6.4	.
COc1ccc(OC)c(C2=Nn3c(nnc3-c3ccco3)SC2)c1	-	.	-
O=C(CN1CCC(NC(=O)c2ccco2)CC1)Nc1cccc2ccccc12	-	.	-
